High-throughput results (PubChem BioAssay)
VDR inh: Inhibitors of the vitamin D receptor (VDR): qHTS; Vitamin D3 receptor (Homo sapiens), P11473; VDR-SRC2-3 peptide fluorescence polarization, 2 h; Potency, µM, for the others: max response, negative = inhibition, usual class: inhibitors; 400,000 tested, 0.93% active
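The screen uses fluorescence polarization to detect compounds that interfere with recruitment of the SRC2-3 coactivator peptide to VDR; plates are read after 2 h at room temperature.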
GCN5L2 inh: qHTS Assay for Inhibitors of GCN5L2. GCN5L2 HAT assay, ThioGlo1 CoA-SH fluorescence. Histone acetyltransferase KAT2A (Homo sapiens), Q92830. 390,000 tested, 0.21% active. AID 504327, 2011. Potency, µM (highest dose often 58.9 µM), for the others: top-dose activity change, negative = inhibition, actives largely listed as inhibitors
Target sequence (Q92830 whole entry, looked up): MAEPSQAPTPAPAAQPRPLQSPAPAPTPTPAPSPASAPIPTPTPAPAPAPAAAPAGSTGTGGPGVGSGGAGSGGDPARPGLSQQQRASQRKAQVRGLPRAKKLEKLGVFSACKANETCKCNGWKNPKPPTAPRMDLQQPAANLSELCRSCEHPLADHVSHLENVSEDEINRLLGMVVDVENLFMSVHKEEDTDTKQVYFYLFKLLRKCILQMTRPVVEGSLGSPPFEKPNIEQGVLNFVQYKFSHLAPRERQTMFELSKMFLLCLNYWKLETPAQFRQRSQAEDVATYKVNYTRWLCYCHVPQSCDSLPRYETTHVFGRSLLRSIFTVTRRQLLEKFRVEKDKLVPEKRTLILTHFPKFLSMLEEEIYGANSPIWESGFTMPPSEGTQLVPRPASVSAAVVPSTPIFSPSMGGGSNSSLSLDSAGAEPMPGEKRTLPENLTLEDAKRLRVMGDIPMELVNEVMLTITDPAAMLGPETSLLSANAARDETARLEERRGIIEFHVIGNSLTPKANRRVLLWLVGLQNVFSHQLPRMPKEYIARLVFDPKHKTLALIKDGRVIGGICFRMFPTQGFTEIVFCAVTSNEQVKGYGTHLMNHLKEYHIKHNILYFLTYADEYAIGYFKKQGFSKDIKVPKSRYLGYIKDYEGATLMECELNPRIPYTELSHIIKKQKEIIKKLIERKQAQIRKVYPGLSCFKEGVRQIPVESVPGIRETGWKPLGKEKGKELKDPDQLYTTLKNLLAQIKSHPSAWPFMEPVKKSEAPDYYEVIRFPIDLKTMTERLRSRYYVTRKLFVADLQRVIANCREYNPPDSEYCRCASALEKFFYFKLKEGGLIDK
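GCN5L2 (20nM final) in 50mM HEPES, 0.1mM EDTA pH 7.5, 0.01% Tween-20 was preincubated 15 min at room temperature with compound, then given ThioGlo1 (50uM), H3(1-25) peptide (75uM) and acetyl-CoA (70uM); CoA-thiol fluorescence (Ex340/Em540) was read at 0 and 20 min.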
12-LOX inh: Primary qHTS assay for inhibitors of human arachidonate 12S-lipoxygenase (ALOX12): Round 2; Polyunsaturated fatty acid lipoxygenase ALOX12 (Homo sapiens), P18054; 580,000 tested, 1.1% active; Potency, µM (highest dose often 108 µM), without a hit: at the highest dose activity change, negative = inhibition, usual class: inhibitors; purified 12hLO, xylenol orange hydroperoxide absorbance
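Purified human 12hLO (150 nM final) in 25 mM Hepes, 0.01% Triton X-100, pH 7.0 was preincubated 15 min at room temperature with compound. Then 40 uM arachidonic acid was added, 30 min. Hydroperoxide was read by Fe-XO absorbance ratio 573/405 nm.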
PLK1 PBD block: qHTS for Inhibitors of PLK1-PDB (polo-like kinase 1 - polo-box domain): Primary Screen; Plk1 PBD binding of FITC phosphopeptide, fluorescence polarization; Potency, µM, without a hit: max response, negative = inhibition, hits mostly inhibitors; 360,000 tested, 2.8% active; AID 720504, 2013; further: series mostly up to about 57 µM; nearly all actives have a fitted effect of over 65% in size
Active calls of the source: *; ? = inconclusive; . = no result shown; ! = a repeat was not active; [ ] = dose if it differs, or a comment. A selection: hits, their analogues and other compounds. The true share with any hit is near 3%. The call rests on the fitted dose curve; in most records, active means well fitted curve in the direction sought with a large enough effect; inconclusive means small, poorly fitted or top-dose-only effect, or another doubt; inactive means no such curve, though single readings can be large; an effect the other way counts as inactive or inconclusive. On the % scale 0 is the no-effect control and ±100 the full control effect; potency means the concentration at half of the fitted maximal effect.

SMILES | VDR inh | GCN5L2 inh | 12-LOX inh | PLK1 PBD block
O=C(Nc1ccc(Cl)cc1)c1cc2cc(Cl)ccc2[nH]1 | . | . | 0% | .
COC(=O)c1ccccc1NC(=O)c1ccc(COc2cccc3ccccc23)o1 | -6% | -15% | 45µM* | -13%
COc1ccc(C(=O)CCN2CCCCCC2)cc1 | 28µM* | -3% | -28% | 16µM*
N#Cc1c(-c2ccc(Cl)cc2)cc(-c2ccc(Br)cc2)c(C#N)c1N | . | . | -13% | .
Cc1ccoc1C(=O)NCc1ccnc(OCC(F)(F)F)c1 | . | . | 8% | .
Cc1ccc(Nc2nnc(SCC(=O)Nc3ncc(S(=O)(=O)c4ccc([N+](=O)[O-])cc4)s3)s2)cc1 | -6% | 0% | -19% | -7%
O=S(=O)(c1ccc(Oc2ccc3ccccc3c2)nc1)N1CCCCC1 | . | . | -16% | .
CC(C)c1ccc(-c2nonc2NC(=O)c2cc(=O)c3ccc(Br)cc3o2)cc1 | . | . | 3% | .
Cc1oc2c(cc(NS(=O)(=O)c3ccc(F)cc3)c3ccccc32)c1C(=O)O | -15% | -3% | ? | 0%
O=C(c1ccccc1NS(=O)(=O)c1ccccc1[N+](=O)[O-])N1CCOCC1 | -16% | 36% | -11% | -10%
COc1cc(/C=C(\C#N)C(=O)Nc2ccccc2C(=O)O)cc(Cl)c1OC | ? | ? | -12% | 21µM*
CC(C)(C)C(=O)NC(=S)Nc1cc(C(F)(F)F)ccc1N1CCOCC1 | -3% | 0% | 35µM* | -5%
COc1ccc(NC(=S)NC(NC(=O)c2ccccc2Cl)C(Cl)(Cl)Cl)c([N+](=O)[O-])c1 (stereo unspecified) | -11% | -6% | ? | -8%
O=C(COC(=O)c1ccc(O)cc1O)NC1CCCCCC1 | 0% | 0% | 290% | -14%
COc1cccc(/C=N/NC(N)=S)c1OCc1cccc(Cl)c1 | -8% | 2% | 35µM* | -3%
Cc1ccc(C(=O)/C=C/c2cccc3ccccc23)o1 | . | . | 16µM* | .
CCOc1ccc(-c2cc(C(=O)OC)c3cc(C)ccc3n2)cc1 | . | . | -12% | .
CC1CC=C2C(C#N)=C(N)C(C#N)(C#N)C(c3cccs3)C2C1 (stereo unspecified) | ? | -5% | . | 27µM*
Cc1c(CCC(=O)O)c(=O)oc2c(C)c3occ(-c4ccc(Br)cc4)c3cc12 | -1% | 12% | ? | 27µM*
C[N+]1(C)CCC(=C2c3ccccc3CC(=O)c3sccc32)CC1 | -20% | 2% | ? | 38µM*
Cc1ccc(C(=O)/C=C/c2ccc(F)cc2)o1 | ? | -5% | -2% | -7%
CC(=NNS(=O)(=O)c1cccc([N+](=O)[O-])c1)c1ccc(-n2ccnc2)cc1 | -22% | 0% | -22% | 19µM*
CSc1cccc(NC(=O)COc2coc(CN3CCSCC3)cc2=O)c1 | . | . | -14% | .
COc1c(C(=O)/C=C/c2ccccc2)ccc2c1C=CC(C)(C)O2 | . | . | 15% | .
O=C(Cn1nc(-c2ccc(Cl)cc2)c2ccccc2c1=O)NCC1CCCO1 (stereo unspecified) | ? | -1% | 0% | 13µM*
SMILES | VDR inh | GCN5L2 inh | 12-LOX inh | PLK1 PBD block
CCN(CC)C(=O)N1CCC2(CC1)C(OC)C(=O)N2c1cccc(F)c1 (stereo unspecified) | . | . | 27% | .
O=C(O)c1ccc(Nc2ncc3c(n2)-c2ccc(Cl)cc2C(c2c(F)cccc2F)=NC3)cc1 | . | . | 15µM* | .
CC1=NOC(=O)/C1=C/c1ccc(O)c(Cl)c1 | -19% | -9% | ? | ?
OC(CC#CCN1CCN(CC#CCC(O)(c2ccccc2)c2ccccc2)CC1)(c1ccccc1)c1ccccc1 | . | . | 11µM* | .
CC(C)c1ccc(NC(=O)c2cnc(N3CCOCC3)c3ccccc23)cc1 | . | . | -1% | .
CC(=O)Nc1ccc(NC(=O)CSCc2csc(-c3ccc(C)cc3)n2)cc1 | . | . | -5% | .
C/C(Cc1ccccc1)=N\NC(=O)CNC(=O)c1ccc(Br)cc1 | -12% | -5% | 2% | 27µM*
CN1CCC(NC[C@H]2COCc3nc4cc(C(F)(F)F)ccc4n32)CC1 | . | . | 69%[176 µM] | .
CCN1CCN(c2ncc3c(n2)CCN(Cc2ccc(Br)s2)C3)CC1 | 18% | 1% | ? | .
CCOc1ccccc1C1CC(=O)N(Cc2ccccc2)c2c1c(C)nn2-c1nc(C)cc(C)n1 (stereo unspecified) | . | . | 7% | .
COc1ccccc1Nc1nc(-c2cc(C)ccc2C)cs1 | . | . | 10µM* | .
